# The supplement of paper PMC8728848
# The sample as a whole holds a higher share of the strongest signals than the screen did.
# B1: BDCA-2 (Homo sapiens), Q8WTT0 (protein)
# chain: MVPEEEPQDREKGLWWFQLKVWSMAVVSILLLSVCFTVSSVVPHNFMYSKTVKRLSKLREYQQYHPSLTCVMEGKDIEDWSCCPTPWTSFQSSCYFISTGMQSWTKSQKNCSVMGADLVVINTREEQDFIIQNLKRNSSYFLGLSDPGGRRHWQWVDQTPYNENVTFWHSGEPNNLDERCAIINFRSSEEWGWNDIHCHVPQKSICKMKKIYI
# Columns and labels:
# Assay in all cases: glycan array binding signal (z-score within array); higher = stronger binding
# Conditions in all cases: glycan notation: IUPAC condensed, linker removed
# [1] = target: Fuc(a1-2)Gal(b1-4)GlcNAc(b1-2)Man(a1-3)[Fuc(a1-2)Gal(b1-4)GlcNAc(b1-2)Man(a1-6)]Man(b1-4)GlcNAc(b1-4)GlcNAc
# Summary of the method: (§1)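 Columns mapping to the same glycan were averaged after glycan names were converted to IUPAC-condensed notation. The data come from 3228 arrays in the Consortium for Functional Glycomics database, limited to those with an available protein sequence. Binding is reported as a within-array Z-score averaged across arrays of one protein sequence and across linkers.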
# [2] = target: Fuc(a1-2)Gal(b1-4)GlcNAc(b1-2)[Fuc(a1-2)Gal(b1-4)GlcNAc(b1-4)]Man(a1-3)[Fuc(a1-2)Gal(b1-4)GlcNAc(b1-2)Man(a1-6)]Man(b1-4)GlcNAc(b1-4)GlcNAc
# Summary of the method: as §1
# [3] = target: Fuc(a1-2)Gal(b1-4)GlcNAc(b1-3)Gal(b1-4)GlcNAc
# Summary of the method: as §1
# Fuc(a1-2)[Gal(a1-3)]Gal = target: Fuc(a1-2)[Gal(a1-3)]Gal
# Summary of the method: as §1
# [4] = target: Fuc(a1-2)[Gal(a1-3)]Gal(b1-3)GalNAc(b1-3)Gal(a1-4)Gal(b1-4)Glc
# Summary of the method: as §1
# [5] = target: Fuc(a1-3)[Gal(b1-4)]GlcNAc
# Summary of the method: as §1
# Gal(a1-3)Gal = target: Gal(a1-3)Gal
# Summary of the method: as §1
# [6] = target: Gal(a1-4)Gal(b1-4)GlcNAc(b1-2)Man(a1-3)[Gal(a1-4)Gal(b1-4)GlcNAc(b1-2)Man(a1-6)]Man(b1-4)GlcNAc(b1-4)GlcNAc
# Summary of the method: as §1
# [7] = target: Gal(b1-3)GlcNAc(b1-2)Man(a1-3)[Gal(b1-3)GlcNAc(b1-2)Man(a1-6)]Man(b1-4)GlcNAc(b1-4)GlcNAc
# Summary of the method: as §1
# [8] = target: Gal(b1-3)GlcNAc(b1-3)Gal(b1-3)GlcNAc
# Summary of the method: as §1
# [9] = target: Gal(b1-3)GlcNAc(b1-3)Gal(b1-4)GlcNAc(b1-2)Man(a1-3)[Gal(b1-3)GlcNAc(b1-3)Gal(b1-4)GlcNAc(b1-2)Man(a1-6)]Man(b1-4)GlcNAc(b1-4)GlcNAc
# Summary of the method: as §1
# [10] = target: Gal(b1-3)[Fuc(a1-4)]GlcNAc
# Summary of the method: as §1
# [11] = target: Gal(b1-4)GlcNAc(b1-2)Man(a1-3)Man(b1-4)GlcNAc(b1-4)GlcNAc
# Summary of the method: as §1
# [12] = target: Gal(b1-4)GlcNAc(b1-2)Man(a1-3)[Gal(b1-4)GlcNAc(b1-2)Man(a1-6)]Man(b1-4)GlcNAc(b1-4)GlcNAc
# Summary of the method: as §1
# [13] = target: Gal(b1-4)GlcNAc(b1-2)Man(a1-3)[Gal(b1-4)GlcNAc(b1-2)Man(a1-6)]Man(b1-4)GlcNAc(b1-4)[Fuc(a1-6)]GlcNAc
# Summary of the method: as §1
# [14] = target: Gal(b1-4)GlcNAc(b1-2)Man(a1-3)[Gal(b1-4)GlcNAc(b1-2)Man(a1-6)][GlcNAc(b1-4)]Man(b1-4)GlcNAc(b1-4)[Fuc(a1-6)]GlcNAc
# Summary of the method: as §1
# [15] = target: Gal(b1-4)GlcNAc(b1-2)Man(a1-3)[GlcNAc(b1-2)Man(a1-6)]Man(b1-4)GlcNAc(b1-4)GlcNAc
# Summary of the method: as §1
# [16] = target: Gal(b1-4)GlcNAc(b1-2)Man(a1-3)[Man(a1-6)]Man(b1-4)GlcNAc(b1-4)GlcNAc
# Summary of the method: as §1
# [17] = target: Gal(b1-4)GlcNAc(b1-2)[Gal(b1-4)GlcNAc(b1-4)]Man(a1-3)[GlcNAc(b1-4)][Gal(b1-4)GlcNAc(b1-2)[Gal(b1-4)GlcNAc(b1-6)]Man(a1-6)]Man(b1-4)GlcNAc(b1-4)GlcNAc
# Summary of the method: as §1
# [18] = target: Gal(b1-4)GlcNAc(b1-2)[Gal(b1-4)GlcNAc(b1-6)]Man(a1-6)[Gal(b1-4)GlcNAc(b1-2)Man(a1-3)]Man(b1-4)GlcNAc(b1-4)GlcNAc
# Summary of the method: as §1
# [19] = target: Gal(b1-4)GlcNAc(b1-2)[Gal(b1-4)GlcNAc(b1-6)]Man(a1-6)[Gal(b1-4)GlcNAc(b1-2)Man(a1-3)]Man(b1-4)GlcNAc(b1-4)[Fuc(a1-6)]GlcNAc
# Summary of the method: as §1
# [20] = target: Gal(b1-4)GlcNAc(b1-3)Gal(b1-4)GlcNAc(b1-3)Gal(b1-4)GlcNAc
# Summary of the method: as §1
# Gal6S(b1-4)GlcNAc6S = target: Gal6S(b1-4)GlcNAc6S
# Summary of the method: as §1
# GalNAc(a1-3)GalNAc = target: GalNAc(a1-3)GalNAc
# Summary of the method: as §1
# [21] = target: GalNAc(a1-3)GalNAc(b1-3)Gal(a1-4)Gal(b1-4)GlcNAc
# Summary of the method: as §1
# GalNAc(b1-6)GalNAc = target: GalNAc(b1-6)GalNAc
# Summary of the method: as §1
# GlcA(b1-3)GlcNAc = target: GlcA(b1-3)GlcNAc
# Summary of the method: as §1
# [22] = target: GlcA3S(b1-3)Gal(b1-4)GlcNAc(b1-2)Man
# Summary of the method: as §1
# GlcNAc(b1-3)Gal(b1-4)Glc = target: GlcNAc(b1-3)Gal(b1-4)Glc
# Summary of the method: as §1
# [23] = target: GlcNAc(b1-3)Gal(b1-4)GlcNAc(b1-3)GalNAc
# Summary of the method: as §1
# [24] = target: GlcNAc(b1-4)GlcNAc(b1-4)GlcNAc
# Summary of the method: as §1
# [25] = target: Man(a1-3)[Man(a1-6)]Man(a1-6)[Man(a1-2)Man(a1-3)]Man(b1-4)GlcNAc(b1-4)GlcNAc
# Summary of the method: as §1
# [26] = target: Man(a1-3)[Man(a1-6)]Man(a1-6)[Man(a1-3)]Man
# Summary of the method: as §1
# [27] = target: Man(a1-3)[Man(a1-6)]Man(a1-6)[Man(a1-3)]Man(b1-4)GlcNAc(b1-4)GlcNAc
# Summary of the method: as §1
# [28] = target: Man(a1-3)[Man(a1-6)]Man(b1-4)GlcNAc(b1-4)[Fuc(a1-6)]GlcNAc
# Summary of the method: as §1
# [29] = target: Neu5Ac(a2-3)Gal(b1-3)GlcNAc(b1-2)Man(a1-3)[Neu5Ac(a2-3)Gal(b1-3)GlcNAc(b1-2)Man(a1-6)]Man(b1-4)GlcNAc(b1-4)GlcNAc
# Summary of the method: as §1
# [30] = target: Neu5Ac(a2-3)Gal(b1-3)GlcNAc(b1-3)Gal(b1-3)GlcNAc
# Summary of the method: as §1
# [31] = target: Neu5Ac(a2-3)Gal(b1-3)GlcNAc(b1-6)GalNAc
# Summary of the method: as §1
# Neu5Ac(a2-6)Gal = target: Neu5Ac(a2-6)Gal
# Summary of the method: as §1
# Neu5Ac(a2-6)Gal(b1-4)Glc = target: Neu5Ac(a2-6)Gal(b1-4)Glc
# Summary of the method: as §1
# [32] = target: Neu5Ac(a2-6)Gal(b1-4)GlcNAc
# Summary of the method: as §1
# [33] = target: Neu5Ac(a2-6)Gal(b1-4)GlcNAc(b1-2)Man(a1-6)[Gal(b1-4)GlcNAc(b1-2)Man(a1-3)]Man(b1-4)GlcNAc(b1-4)GlcNAc
# Summary of the method: as §1
# [34] = target: Neu5Ac(a2-6)Gal(b1-4)GlcNAc(b1-3)Gal(b1-4)GlcNAc(b1-3)Gal(b1-4)GlcNAc
# Summary of the method: as §1
# [35] = target: Neu5Ac(a2-6)Gal(b1-4)GlcNAc(b1-6)[Gal(b1-3)]GalNAc
# Summary of the method: as §1
# Neu5Ac(a2-8)Neu5Ac = target: Neu5Ac(a2-8)Neu5Ac
# Summary of the method: as §1
# [36] = target: Neu5Ac(a2-8)Neu5Ac(a2-3)Gal(b1-4)GlcNAc
# Summary of the method: as §1
# [37] = target: Neu5Ac(a2-8)Neu5Ac(a2-8)Neu5Ac(a2-8)Neu5Ac(a2-3)[GalNAc(b1-4)]Gal(b1-4)Glc
# Summary of the method: as §1
# [38] = target: Neu5Gc(a2-3)Gal(b1-4)GlcNAc(b1-3)Gal(b1-4)GlcNAc(b1-2)Man(a1-3)[Neu5Gc(a2-3)Gal(b1-4)GlcNAc(b1-3)Gal(b1-4)GlcNAc(b1-2)Man(a1-6)]Man(b1-4)GlcNAc(b1-4)GlcNAc
# Summary of the method: as §1
# [39] = target: Neu5Gc(a2-8)Neu5Gc(a2-3)Gal(b1-4)GlcNAc
# Summary of the method: as §1
binder,measurement,setting,value
B1,glycan array binding signal (z-score),[1],-0.085
same,glycan array binding signal (z-score),[2],-0.163
same,glycan array binding signal (z-score),[3],-0.038
same,glycan array binding signal (z-score),Fuc(a1-2)[Gal(a1-3)]Gal,-0.099
same,glycan array binding signal (z-score),[4],-0.11
same,glycan array binding signal (z-score),[5],-0.224
same,glycan array binding signal (z-score),Gal(a1-3)Gal,-0.284
same,glycan array binding signal (z-score),[6],8.11
same,glycan array binding signal (z-score),[7],7.94
same,glycan array binding signal (z-score),[8],-0.16
same,glycan array binding signal (z-score),[9],-0.163
same,glycan array binding signal (z-score),[10],-0.188
same,glycan array binding signal (z-score),[11],5.76
same,glycan array binding signal (z-score),[12],8.18
same,glycan array binding signal (z-score),[13],3.64
same,glycan array binding signal (z-score),[14],3.96
same,glycan array binding signal (z-score),[15],6.87
same,glycan array binding signal (z-score),[16],3.54
same,glycan array binding signal (z-score),[17],-0.146
same,glycan array binding signal (z-score),[18],6.95
same,glycan array binding signal (z-score),[19],8.21
same,glycan array binding signal (z-score),[20],-0.237
same,glycan array binding signal (z-score),Gal6S(b1-4)GlcNAc6S,-0.168
same,glycan array binding signal (z-score),GalNAc(a1-3)GalNAc,-0.119
same,glycan array binding signal (z-score),[21],-0.114
same,glycan array binding signal (z-score),GalNAc(b1-6)GalNAc,-0.153
same,glycan array binding signal (z-score),GlcA(b1-3)GlcNAc,-0.153
same,glycan array binding signal (z-score),[22],-0.151
same,glycan array binding signal (z-score),GlcNAc(b1-3)Gal(b1-4)Glc,0.173
same,glycan array binding signal (z-score),[23],-0.167
same,glycan array binding signal (z-score),[24],-0.228
same,glycan array binding signal (z-score),[25],-0.087
same,glycan array binding signal (z-score),[26],-0.163
same,glycan array binding signal (z-score),[27],-0.184
same,glycan array binding signal (z-score),[28],-0.173
same,glycan array binding signal (z-score),[29],-0.169
same,glycan array binding signal (z-score),[30],-0.196
same,glycan array binding signal (z-score),[31],-0.169
same,glycan array binding signal (z-score),Neu5Ac(a2-6)Gal,-0.173
same,glycan array binding signal (z-score),Neu5Ac(a2-6)Gal(b1-4)Glc,-0.252
same,glycan array binding signal (z-score),[32],-0.282
same,glycan array binding signal (z-score),[33],11.8
same,glycan array binding signal (z-score),[34],-0.186
same,glycan array binding signal (z-score),[35],-0.164
same,glycan array binding signal (z-score),Neu5Ac(a2-8)Neu5Ac,-0.243
same,glycan array binding signal (z-score),[36],-0.192
same,glycan array binding signal (z-score),[37],-0.318
same,glycan array binding signal (z-score),[38],-0.153
same,glycan array binding signal (z-score),[39],-0.189
